Results as given in ChEMBL document CHEMBL3988442, “University of Dundee, Small-Polar-MMV Screening Library” (2021).
Among all 69,000 compounds or so, about 950 (1.4%) showed an effect of 50% or more. Only a selection was taken, and strong results are over-represented in it overall.

What follows are compounds tested on Mycobacterium tuberculosis (assay: Cornell M. t heat shock assay; further: in the data most compounds retested in dose-response had high values).
Format: functional, organism-based
Set-up: dose or concentration left out as unconfirmed

Compound | Percent Effect
Cc1nc(N2CCCC2)nc2c1CCN(Cc1ccco1)CC2.O=C(O)C(F)(F)F | 66.31%
CC(C)CC(NCc1ccsc1)c1ccccn1 (configuration not stated) | 95.2%
O=C(O)C(F)(F)F.O=C(O)C(F)(F)F.O=C(O)C(F)(F)F.c1ccc(NCc2cn3c(n2)CN(Cc2cccnc2)CC3)nc1 | 2.185%
O=c1cc(CN2C[C@H]3CC[C@@H]2CN(Cc2ccccc2)C3)[nH]c(=O)[nH]1 | -10.28%
O=C(O)C(F)(F)F.O=C(c1cscn1)N1CCc2ncnc(-c3cccnc3)c2CC1 | -9.91%
Cc1ncc(CNC(C)(C)CO)c2cc(C(=O)c3ccc(Br)cc3)oc12 | 39.89%
Cc1cc2nc(C(C)C)cc(NC(C)c3nncn3C)n2n1 (configuration not stated) | 6.767%
COc1ccc(Cl)cc1CS(=O)(=O)Cc1noc(C)n1 | -24.6%
CCCc1cncnc1N1CCC(NCc2ccncc2)CC1 | 4.573%
C[C@@H]1CN(CCc2ccccc2)C[C@]12CCN(CC(=O)N(C)C)C2=O.O=C(O)C(F)(F)F | 2.052%
CC(C)c1cc(=O)[nH]c(-n2nc(C3CC3)cc2N)n1 | 103%
OC(CN(Cc1ccccc1)Cc1cscn1)c1cccs1 (configuration not stated) | 5.463%
O=C(O)C(F)(F)F.O=S1(=O)c2ccccc2C2(CCN(Cc3ccccc3)C2)N1CC1CC1 (configuration not stated) | 20.71%
Cc1cc(Nc2ncccn2)nc(C2CCCN(CCO)C2)n1 (configuration not stated) | 17.06%
COCCn1cc2c(n1)C(CNC(=O)c1cc(C)[nH]c1C)OCC2 (configuration not stated) | 38.13%
CCNC(=O)NC(=O)CNC(C)(C)c1ccc2c(c1)OCCO2 | 11.57%
CO[C@@H]1CC[C@H]2[C@H]1OCCN2Cc1ccc(F)cc1.O=C(O)C(F)(F)F | -14.29%
CC(CCSc1ccccc1)N1CCN(C(=O)c2ccccc2O)CC1 (configuration not stated) | 35.88%
Cc1cnn(CC2CCCN2CC(=O)Nc2cc(C)no2)c1 (configuration not stated) | 35.93%
O=C(Nc1c(N2CCCC2)cccc1N1CCCC1)c1cnccn1 | 26.63%
CC(C)(O)CN1CCC(=O)N(Cc2ccco2)Cc2cc(F)ccc21 | -9.768%
Cc1cn2c(n1)C(CNCC1=Cc3ccccc3OC1)CCC2 (configuration not stated) | 28.86%

Compound | Percent Effect
Cc1cc(-c2nccs2)nc(C2CCN(Cc3ccncc3)CC2)n1.Cl | -12.67%
Cc1nnc2n1CCN(Cc1ncc(-c3ccc(F)cc3)o1)C2 | 77.14%
Cc1nc(-c2cc(Cl)cc3c2OC(CN)C3)c[nH]1 (configuration not stated) | 52.4%
COc1c(C2CCCN2CC(=O)Nc2cc(C)no2)c(C)nn1C (configuration not stated) | 8.972%
O=C(NC1CCC1)[C@H]1C[C@@H]2CN(CC3CC3)C[C@H]1O2.O=C(O)C(F)(F)F | 18.28%
CCCC(=O)NCCc1cc(NC)nc(-c2ccccn2)n1 | 12.39%
c1ccc(C2CCN(c3cncc(-n4cccn4)n3)CC2)cc1 | -1.073%
CN(C)CCNC(=O)c1cc(-c2cnc(N3CCCC3)nc2)cn1C.O=C(O)C(F)(F)F | -14.58%
O=C(O)C(F)(F)F.O=C1Nc2ccccc2C12CCN(Cc1cccs1)CC2 | -5.404%
CNC(=O)[C@H]1C[C@@H]2CCN(c3nnc(C)s3)C[C@@H]2O1.O=C(O)C(F)(F)F | 0.7881%
O=C(O)C(F)(F)F.O=C1COC2(CCN(S(=O)(=O)C3CC3)CC2)CN1c1cccnc1 | -24.7%
CCN(Cc1ccc2cccc(O)c2n1)CC1CCCO1 (configuration not stated) | 84.2%
CCc1cnc(CN(C)C2CCN(CC(=O)Nc3nccs3)C2)o1 (configuration not stated) | 61.16%
COc1cccc(C(O)CNC(=O)CC2CCCCC2)c1 (configuration not stated) | 9.16%
COCC1Cn2nnc(-c3cnn(C)c3)c2CN1Cc1cccs1.O=C(O)C(F)(F)F (configuration not stated) | 17.22%
CCOC(=O)[C@]12CCCN(Cc3cccs3)C[C@H]1CN(CC(C)C)C2.O=C(O)C(F)(F)F.O=C(O)C(F)(F)F | 26.18%
Cc1cc2nc(C(C)C)cc(NCc3ccncc3)n2n1 | 10.36%
CC1(c2ccccc2)CCCN(Cc2nnc(-c3cccnc3)o2)C1 (configuration not stated) | 31.3%
COCCCNC(=O)CN(C)C(=O)c1cc(Cl)ccc1O | 100.8%
O=C(NC1(c2nccs2)CCCC1)c1cc(C2CC2)on1 | 7.107%
c1ccc2c(c1)OCCCC2NCc1nnc2n1CCCCC2 (configuration not stated) | 7.956%
CCc1cc(N(C)Cc2ccno2)n2nc(C)c(C)c2n1 | 27.53%

Compound | Percent Effect
CC(C)N1CCCC(CN(C)c2ccc(Cn3ccnc3)cn2)C1 (configuration not stated) | -4.084%
Fc1cnc(N2CCCC3(CCN(Cc4ccco4)C3)C2)nc1.O=C(O)C(F)(F)F.O=C(O)C(F)(F)F (configuration not stated) | -39.88%
Cc1nnc([C@@]23CCO[C@@H]2CCN(S(C)(=O)=O)C3)o1 | -10.32%
CN1CCCN(C(=O)c2cnsn2)c2cc(Cl)ccc21 | -8.8%
CC(C)n1c(=O)nc2n1C(=O)N(c1ccc(Cl)cc1)C2 | 4.407%
O=C(O)C(F)(F)F.O=C1COC2(CCN(C(=O)c3ccco3)CC2)CN1Cc1ccccn1 | -21.74%
I.c1cc2c(cc1C1(CNC3=NCCN3)CCCC1)OCCO2 | -5.173%
Cc1cc(NCCNc2ccc(C#N)cn2)nc(C)n1 | -18.17%
Cn1c(CNc2c(F)cccc2-n2cccn2)cc(=O)n(C)c1=O | 6.656%
Cc1ccc(CCNc2ncnc3sc4c(c23)CCNC4)o1 | 98.95%
Cc1noc(C)c1CS(=O)(=O)Cc1nc(C2CC2)no1 | 6.324%
CCc1c(C)sc(NC(=O)CN2CCOCC2)c1C(=O)OC | 24.22%
CC(Cn1cccn1)NCc1csc(COc2ccc(F)cc2)n1 (configuration not stated) | 104%
CN(CCC(O)c1ccccc1)Cc1ccccc1C#N (configuration not stated) | 79.67%
CC(=O)N1[C@H](CN(C)C)C[C@@H]2CN(C(=O)c3cccn3C)CC[C@@H]21.O=C(O)C(F)(F)F | -10.3%
N#Cc1ccc(C(=O)NCCCNc2ccc(C(F)(F)F)cn2)cc1 | 28.89%
CC(C)c1nc(C2CCCN2CCc2ccccn2)no1 (configuration not stated) | -39.31%
O=C(CN1CC(c2nc(C3CC3)no2)C1)NCc1ccc(F)cc1.O=C(O)C(=O)O | -19.44%
Cc1cc(NC(=O)NCCc2ccccc2)n(C)n1 | -19.68%
CC(C)c1cc(N(C)Cc2noc(C3CCCC3)n2)n2nccc2n1 | 67.06%
Cc1cccnc1NCCNc1cc(C(C)C)nc2ccnn12 | 97.5%
CS(=O)(=O)N1CCC2(CC1)COC(COc1ccccn1)C2.O=C(O)C(F)(F)F (configuration not stated) | -12.81%

Compound | Percent Effect
Cc1cnc(N2CCC3(CCCN3C(=O)c3ccco3)CC2)nc1.O=C(O)C(F)(F)F | 2.375%
Cc1cccc(CN2CCCC3(CCC(=O)N3CCN(C)C)CC2)n1.O=C(O)C(F)(F)F.O=C(O)C(F)(F)F (configuration not stated) | -9.93%
Cc1nc(C)n(CC2CCCN2Cc2nc3ccccc3c(=O)[nH]2)n1 (configuration not stated) | -31.26%
Cn1c(CCN2CCN(CCc3ccccc3)CC2)nc2ccccc21 | 5.82%
Cc1oncc1C(=O)N1CC[C@@H]2[C@@H]1CC(=O)N2Cc1cccnc1.O=C(O)C(F)(F)F | 26.27%
CC(C)Nc1oc(-c2ccc(S(=O)(=O)N(C)C)o2)nc1C#N | -8.92%
Br.Cc1cc(C)c(N(CC(O)CNCc2ccccc2)S(C)(=O)=O)c(C)c1 (configuration not stated) | 3.921%
O=C(O)C(F)(F)F.O=C(O)C(F)(F)F.O=C1Nc2ccccc2C12CCN(Cc1ccccn1)CC2 | -17.02%
Cc1nnc([C@@]23CCO[C@@H]2CCN(S(=O)(=O)c2cccnc2)C3)o1 | 18.46%
Cc1cc(CNc2nccc(N)n2)c2[nH]c(C)c(C)c2c1 | 6.431%
CN(C)CCN1CCC2(CCN(C(=O)c3cccc(F)c3)CC2)C1=O.O=C(O)C(F)(F)F | -26.99%
COCCN(C/C=C/c1ccccc1)Cc1ccccn1 | 61.37%
CC(C)NC(=O)Nc1ccc2c(c1)ncn2CC(=O)NCCN(C)C | -0.1313%
Cc1csc(Nc2cc(C3CCCCN3C)nc(C)n2)n1 (configuration not stated) | -8.179%
Cc1cccc(CNC(Cc2ccsc2)c2nccs2)n1 (configuration not stated) | 101.9%
Cc1ncccc1NC(=O)[C@@H]1CCO[C@@H]2CCN(c3ccccc3)C[C@@H]21.O=C(O)C(F)(F)F.O=C(O)C(F)(F)F | 12.9%
CC(C)c1cnc(CN(C)C2CCN(CCc3ccccn3)C2)o1 (configuration not stated) | -13.05%
CCCC(O)CN1CCC(=O)N(CC)Cc2cc3c(cc21)OCO3 (configuration not stated) | 53.46%
CN(C)C(=O)CNC(=O)c1ccc2ccc(N(C)CC3CC3)n2c1 | 51.54%
Cc1ccc(CN(CCCN2CCOCC2)Cc2cnc(C)n2C)o1.O=C(O)CC(O)(CC(=O)O)C(=O)O | -5.16%
Cc1nc(CN2CCOC(Cn3cccn3)C2)no1 (configuration not stated) | -15.93%
